Screening data (PubChem BioAssay)
Shown are actives, neighbours in structure and some others; about 7.5% of the full set was active somewhere.
Rab9 promoter act: qHTS Assay for Rab9 Promoter Activators; Huh7 Rab9 promoter-luciferase reporter, luminescence, 24 h; Potency, µM (highest dose often 9.22 µM), hits mostly activators; 320,000 compounds, 2.8% hits; AID 485297, 2010; further: nearly all actives have a fitted effect of over 60% in size
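Measured in stably transfected Huh7 cells bearing a Rab9 promoter–luciferase construct: 24 h compound treatment at 37 °C, followed by luminescence detection.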
Luc counter: Counterscreen for Luciferase (Kinase-Glo TM) Inhibition. AID 1379, 2008. Kinase-Glo luciferase, ATP luminescence, 8 min. 200,000 compounds, 0.28% hits. Potency, µM (doses to about 38.3 µM), most hits filed as inhibitors. Luciferin 4-monooxygenase (Photuris pensylvanica), Q27757; further: nearly all actives have a fitted effect of over 60% in size
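Substrate mix (final 50 mM imidazole pH 7.2, 50 mM KCl, 7 mM MgCl2, 10 uM ATP, 0.01% Tween 20, 0.05% BSA) plus pin-tool compound, then Kinase-Glo detection mix; 8 min ambient, luminescence read.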
NPC1 prom act: qHTS Assay for NPC1 Promoter Activators | Huh7 NPC1 promoter luciferase reporter, 24 h | Potency, µM (highest dose often 9.22 µM), usual class: activators | 320,000 compounds, 2.4% hits; further: nearly all actives have a fitted effect of over 60% in size
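Stably transfected Huh7 (NPC1 promoter→luciferase), 1500 cells/well in Opti-MEM + 10% FBS, 2 h settle, then compound 24 h at 37 °C. Luminescence after 10 min with Amplite reagent.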
ELG1 genotoxic: qHTS screen for small molecules that induce genotoxicity in human embryonic kidney (HEK293T) cells expressing luciferase-tagged ELG1. Potency, µM (highest dose often 46 µM), actives largely listed as activators. 330,000 compounds, 1.3% hits. HEK293T ELG1-luciferase reporter, luminescence, 16 h; further: nearly all actives have a fitted effect of over 60% in size
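Cells (2,000/well) expressing the ELG1-luciferase fusion are dosed by pin tool and kept 16 hr at 37 °C, 5% CO2. Signal comes from ONE-Glo luciferase reagent after 30 min at room temperature.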
SMN2 splice up: qHTS Assay for Enhancers of SMN2 Splice Variant Expression; HEK293 SMN2-luciferase splicing reporter, luminescence, 30-36 h; Potency, µM (titrated, usually from 46.1 µM), usual class: activators; 210,000 compounds, 2.8% hits; further: nearly all actives have a fitted effect of over 55% in size
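HEK293 cells carry an SMN2 […]–luciferase reporter in which exon 7 inclusion puts luciferase in frame. Cells were plated 10-12 h before compound addition, then incubated 30-36 h at 37C. ONE-Glo luminescence was read; sodium butyrate at 4.5 mM final served as control.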
FLuc counter: qHTS profiling assay for firefly luciferase inhibitor/activator using purifed enzyme and Km concentrations of substrates (counterscreen for miR-21 project); AID 588342, 2011; purified FLuc, Km substrates, luminescence inhibition; Luciferin 4-monooxygenase (Photinus pyralis), P08659; 360,000 compounds, 6.9% hits; Potency, µM (series often up to 57.5 µM), usual class: inhibitors; further: nearly all actives have a fitted effect of over 55% in size
Target sequence (P08659 whole entry, looked up): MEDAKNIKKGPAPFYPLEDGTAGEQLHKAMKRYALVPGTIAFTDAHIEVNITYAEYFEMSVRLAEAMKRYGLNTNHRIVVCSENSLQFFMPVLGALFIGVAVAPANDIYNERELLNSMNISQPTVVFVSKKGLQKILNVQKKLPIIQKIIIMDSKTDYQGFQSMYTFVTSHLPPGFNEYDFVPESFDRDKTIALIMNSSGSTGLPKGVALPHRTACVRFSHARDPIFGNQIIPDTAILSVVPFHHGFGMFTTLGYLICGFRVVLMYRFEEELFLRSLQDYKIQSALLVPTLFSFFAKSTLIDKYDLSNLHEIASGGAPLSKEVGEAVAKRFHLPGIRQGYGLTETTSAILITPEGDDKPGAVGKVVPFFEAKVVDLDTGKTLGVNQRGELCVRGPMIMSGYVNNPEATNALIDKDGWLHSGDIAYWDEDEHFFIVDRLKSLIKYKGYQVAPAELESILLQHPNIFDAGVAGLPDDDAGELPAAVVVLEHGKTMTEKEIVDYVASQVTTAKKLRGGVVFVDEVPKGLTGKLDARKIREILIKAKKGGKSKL
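Purified P. pyralis luciferase (10nM final) with 10uM D-luciferin and 10uM ATP (Km levels) in 50mM Tris acetate pH 7.5, 10mM Mg acetate, 0.01% Tween-20, 0.05% BSA; qHTS 6-point titration, ~60 µM downward; luminescence read.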
A number is an active result; . = inactive; ? = inconclusive; / = no result shown. The call rests on the fitted dose curve; in most records, active means well fitted curve in the direction sought with a large enough effect; inconclusive means small, poorly fitted or top-dose-only effect, or another doubt; inactive means no such curve, though single readings can be large; an effect the other way counts as inactive or inconclusive.

SMILES	Rab9 promoter act	Luc counter	NPC1 prom act	ELG1 genotoxic	SMN2 splice up	FLuc counter
O=C(/C=C/c1ccco1)Nc1ccccn1	?	?	?	8.2µM	8.9µM	6.7µM
CCc1cccc(NC(=O)COC(=O)c2cn(CC)c3nc(C)ccc3c2=O)c1	/	/	/	/	.	.
CCC(=O)Nc1ccc2c(c1)ncn2-c1ccc(OC)cc1	.	.	.	18µM	13µM	27µM
C[C@@]1(O)C(O)[C@@H](CO)O[C@H]1n1cnc2c(NC3CCCC3)nc(Cl)nc21 (stereo partly drawn)	/	.	/	/	.	/
Nc1ccc(C(=O)Nc2ccccc2C(=O)O)cc1	.	.	.	?	.	6µM
N#Cc1ccccc1NC(=O)C(=O)NCCc1csc(-c2ccc(C(F)(F)F)cc2)n1	/	/	/	/	/	.
COC(=O)CCCNC(=O)c1ccc2oc(CCCc3ccccc3)nc2c1	?	/	.	.	/	?
CCN(C(=O)c1cc2c(s1)-c1c(C)cccc1OC2)c1ccccc1F	/	/	/	/	.	.
O=C(CCn1ccc2cc(S(=O)(=O)N3CCCC3)ccc21)NCc1ccccc1Br	/	/	/	/	/	.
COCCNC(=O)c1noc2c1CCc1cc(OC)ccc1-2	?	.	3.55µM	?	7.94µM	?
COc1ccc(OCC(=O)NC(=S)N2CCCc3ccccc32)cc1	.	.	.	10µM	.	26.9µM
COc1ccc(NC(=O)CN2C(=O)CCn3nc(-c4cccn4C)cc32)cc1	/	/	/	/	/	.
O=C(Nc1cccc(Cl)c1)c1cc(N=Nc2ccc([N+](=O)[O-])cc2Cl)ccc1O	.	/	.	.	/	12µM
Cc1ccc(/C=N/n2c(C)nc3ccccc3c2=O)s1	3.5µM	.	?	.	?	?
CC(=O)Oc1cccc(NC(=O)c2ccc3c(c2)C(=O)N(CC(C)C)C3=O)c1	.	/	.	?	/	11µM
Nn1c(SCc2cn3cc(Cl)ccc3n2)nnc1-c1ccncc1	.	.	.	.	.	.
CCOc1ccccc1Nc1nc(-c2ccc(C)cc2)c(CC(=O)O)s1	/	/	/	/	.	?
COc1ccc(CC(=O)Nc2ccc(-c3cn4ccccc4n3)cc2)cc1OC	.	.	.	?	.	17µM
CCn1nc(C(=O)Nc2ccc(S(=O)(=O)Nc3nccs3)cc2)c2ccccc2c1=O	.	.	.	.	14.1µM	.
CC1Cc2ccccc2N1C(=O)COc1ccc2c(c1)OCO2 (stereo not drawn)	?	.	3.16µM	?	?	16.9µM
CCC(CC)C(=O)Nc1ccc(Nc2ccccc2)cc1	.	.	.	.	.	?
Cc1nc2ccccc2c2c1C(=O)N(c1cccc(C(=O)O)c1)C2=O	.	.	.	.	.	.
Cc1cc(=O)n(Cc2cccc(Cl)c2)c2c1c(C)nn2C	/	/	/	/	/	.
O=C(NC(=S)Nc1ccc(CN2CCOCC2)cc1)c1ccco1	?	/	.	?	/	16.9µM
Cc1nn2c(C)c(C(=O)NCc3ccc(OC(C)C)cc3)cnc2c1-c1ccc(F)cc1	/	/	/	/	/	.
SMILES	Rab9 promoter act	Luc counter	NPC1 prom act	ELG1 genotoxic	SMN2 splice up	FLuc counter
COc1cc2ccccc2cc1C(=O)NC(=S)Nc1cccc(C(=O)O)c1	2.2µM	.	?	.	.	13µM
Cc1cc(C(=O)Nc2ccc3c(c2)OCCO3)c2ccccc2n1	.	.	.	.	.	.
O=C(O)CCCN1C(=O)/C(=C\C(Cl)=C\c2ccccc2)SC1=S	.	/	.	.	/	9.53µM
O=C(Nc1ccccc1)Nc1ccc2ncoc2c1	?	.	?	?	11.2µM	12µM
COc1ccc(N2CCOCC2)c(NC(=O)c2ccc3c(c2)OCO3)c1	.	/	.	.	/	.
COc1cccc(N2CCN(C(=O)C3CCC(CNS(=O)(=O)c4ccc(Br)s4)CC3)CC2)c1 (stereo not drawn)	/	/	/	/	.	.
O=C(NCCc1ccccn1)c1ccc(OC2CCN(CCc3ccccc3)CC2)cc1	2.82µM	/	3.16µM	?	/	19µM
O=C(Nc1ccncc1)Nc1ccc(Cl)cc1	.	/	.	.	/	21µM
O=C(NCc1ccccc1)c1cc2ccccc2oc1=O	.	/	.	?	/	15µM
COc1cccc(NC(=O)Cn2nc3c4ccccc4n(Cc4cccc(F)c4)cc-3c2=O)c1	/	/	/	/	/	.
O=S(=O)(c1ccccc1)N1CN(c2ccc(F)cc2F)c2nc3ccccc3nc21	/	/	/	.	/	/
CCOC(=O)c1cnc(Nc2nc3ccccc3o2)nc1C	?	2µM	?	/	.	0.38µM
COc1ccc(CC(=O)Nc2ccc(N3CCOCC3)cc2)cc1OC	.	/	.	.	/	.
CCOCCCn1c(SCC(=O)OCC)nc2c(sc3ccccc32)c1=O	/	/	/	/	/	.
COc1ccc(-n2ncc3c(N(C)C4CCCCC4)ncnc32)cc1	.	/	.	?	/	0.17µM
Brc1ccc(-c2csc(N3CCC(c4ccccc4)C3)n2)cc1 (stereo not drawn)	?	.	?	.	.	6µM
Cn1cccc1-c1nc2ccc(NC(=O)c3ccc([N+](=O)[O-])cc3)cc2[nH]1	.	.	.	.	.	.
CC1CCc2c(sc3ncnc(SCC(=O)c4ccccc4)c23)C1 (stereo not drawn)	.	.	.	.	?	.
CCSc1nc2c([nH]c3ccccc32)c(=O)n1-c1ccc(OC)cc1	/	/	/	/	/	.
Cc1ccc(CC2CC(=O)N(c3ncccn3)C2=O)cc1 (stereo not drawn)	.	/	.	.	/	.
COc1ccc(Cn2c(C3CC3)nc3ccc(NC(=O)C4CC4)cc3c2=O)cc1	1.58µM	.	1.41µM	2.59µM	11.2µM	4.26µM
O=C(c1ccc(F)cc1F)N1CCC(c2nc(-c3ccc(S(=O)(=O)N4CCCC4)cc3)no2)CC1	/	/	/	/	.	.
O=C(Cn1c(=O)n(CCc2ccccc2)c(=O)c2c3c(sc21)CCCC3)Nc1ccc(F)c(F)c1	/	/	/	/	.	.
COc1ccc([C@H]2[C@H](C(=O)C(C)(C)C)N3N=Cc4ccccc4C3C23C(=O)OC(C)(C)OC3=O)cc1 (stereo partly drawn)	.	.	.	.	14µM	.
O=C(NC(Cc1c[nH]c2ccccc12)C(=O)N/N=C/c1cccnc1)c1cccs1 (stereo not drawn)	.	.	.	.	25µM	.
SMILES	Rab9 promoter act	Luc counter	NPC1 prom act	ELG1 genotoxic	SMN2 splice up	FLuc counter
c1csc(-c2nc(-c3ccc(-c4ccon4)s3)no2)c1	0.355µM	/	0.562µM	2.31µM	/	0.601µM
Cc1cccc(C)c1OCC(=O)Nc1ncn[nH]1	.	.	.	.	.	.
c1ccc2c(c1)Cn1nnnc1-2	.	.	.	.	.	.
C(=N/Nc1nc(-c2ccccc2)cc(-c2ccccc2)n1)/c1cccnc1	.	.	.	.	2.51µM	2.69µM
O=C1c2ccccc2-c2nc3ccccc3n21	?	/	.	.	/	15µM
CCN(CC)c1ccc(/C=C2\C(=O)c3ccc(C(=O)O)cc3C2=O)cc1	.	.	.	?	.	0.38µM
COc1ccc(CNC(=O)Cn2c(=O)cc(-c3ccccc3)c3c(C)nn(C)c32)cc1	/	/	/	/	/	.
O=S(=O)(Nc1cccc(-c2ccc(N3CCCCC3)nn2)c1)c1cccc(F)c1	/	/	/	/	/	2.4µM
CC(/C=N/NC(=O)c1ccncc1)=C\c1ccc(C(C)C)cc1	2.8µM	/	.	.	/	?
O=C(NCCCNC(=O)c1cccs1)c1cccs1	.	.	.	.	.	.
